Measurements published in PubChem BioAssay AID1159580 (chemical genetic matrix, 2015).
Hit rate of the full screen: of about 5,500 compounds, about 2,000 (36%) were called active. Roughly 18% stayed inconclusive and do not appear here. No stated cut-off is given here; in the data, active means normalized growth mostly below about 0.91 (no sharp cut-off); inconclusive means no clear call, values can overlap the other calls; inactive means mostly above about 0.92. The list shows a part of the results.

Test: chemical genetic growth profiling, strain panel (AID 1159580);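 further: tested at 20 µM; growth read once vehicle control cultures reached saturation at 30 °C; 1 = growth at the plate median or of vehicle wells; lower values mean less growth of the strain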
Settings: growth OD

Measured: normalized growth

NS(=O)(=O)c1ccc(-n2ncc3ccccc3c2=O)cc1
inactive: S. cerevisiae deletion strains, locus YAL013W, strain DEP1, hits give low values 1.02 | S. cerevisiae deletion strains, locus YBR229C, strain ROT2, hits give low values 1.01 | S. cerevisiae deletion strains, locus YCL061C, strain MRC1, hits give low values 1.01 | S. cerevisiae deletion strains, locus YDL101C, strain DUN1, hits give low values 1.04 | S. cerevisiae deletion strains, locus YDL134C, strain PPH21, hits give low values 1.02 | S. cerevisiae deletion strains, locus YDR150W, strain NUM1, hits give low values 0.989 | S. cerevisiae deletion strains, locus YEL061C, strain CIN8, hits give low values 0.987 | S. cerevisiae deletion strains, locus YGR078C, strain PAC10, hits give low values 1.02 | S. cerevisiae deletion strains, locus YHR030C, strain SLT2, hits give low values 1.05 | S. cerevisiae deletion strains, locus YHR087W, strain rtc3, hits give low values 1 | S. cerevisiae deletion strains, locus YJR043C, strain POL32, hits give low values 1.01 | S. cerevisiae deletion strains, locus YJR075W, strain HOC1, hits give low values 1.02 | S. cerevisiae deletion strains, locus YKL190W, strain CNB1, hits give low values 1 | S. cerevisiae deletion strains, locus YLR039C, strain RIC1, hits give low values 1.01 | S. cerevisiae deletion strains, locus YLR058C, strain SHM2 (second series), hits give low values 0.994 | S. cerevisiae deletion strains, locus YLR085C, strain ARP6, hits give low values 0.984 | S. cerevisiae deletion strains, locus YLR262C, strain YPT6, hits give low values 1.06 | S. cerevisiae deletion strains, locus YML094W, strain GIM5, hits give low values 0.986 | S. cerevisiae deletion strains, locus YMR219W, strain ESC1, hits give low values 1 | S. cerevisiae deletion strains, locus YMR263W, strain SAP30, hits give low values 1.01 | S. cerevisiae deletion strains, locus YMR307W, strain GAS1, hits give low values 0.981 | S. cerevisiae deletion strains, locus YNL153C, strain GIM3, hits give low values 0.996 | S. cerevisiae deletion strains, locus YNL298W, strain CLA4 (second series), hits give low values 1.01 | S. cerevisiae deletion strains, locus YNL322C, strain KRE1, hits give low values 1.01 | S. cerevisiae deletion strains, locus YNR030W, strain Alg12, hits give low values 1.01 | S. cerevisiae deletion strains, locus YPL055C, strain LGE1, hits give low values 1.02 | S. cerevisiae deletion strains, locus YPL241C, strain CIN2, hits give low values 1.03 | S. cerevisiae deletion strains, locus YPR135W, strain CTF4, hits give low values 1.06 | S. cerevisiae strains, strain wild type, hits give low values 1.01
